Assay results as given in PubChem BioAssay (Tox21).
Results filed as inconclusive are left out. The source made the active and inactive calls. Unless noted, calls follow the shape of the full dose curve.

Key:
[1] = Nuclear factor erythroid 2-related factor 2/antioxidant responsive element (Nrf2/ARE) small molecule agonists: qHTS cell viability counter screen in human keratinocytes (AID 1919968; active = well fitted curve in the direction sought with a large enough effect in the repeat runs; an effect the other way counts as inactive or inconclusive; also: nearly all actives have a fitted effect of over 55% in size; also: potency is read from the fitted curve at half-maximal effect)
Method in brief: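 Fluorescence read-out from CellTiter-Fluor after 1 h at 37 C. Wells held HaCaT-derived ARE-luciferase reporter cells (1,500/well) treated 23 h with DMSO-dissolved compounds. Run in the same wells as the luciferase agonist read.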

[2] = molecular target: Gonadotropin-releasing hormone receptor (Homo sapiens) (UniProt P30968); assay: Human gonadotropin-releasing hormone receptor (GnRHR) small molecule agonists, calcium flux assay in GnRHR-HEK293 cells (AID 1920063); also: nearly all actives have a fitted effect of over 35% in size
Method in brief: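 Calcium-dye fluorescence, Ex/Em=480/540, recorded every 1 sec over 3 min after compound addition to GnRHR-HEK293 cells. Cells had been seeded 18 hours earlier and dye-loaded for 1 hour at 37 C. Fifteen concentrations, triplicates.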

[3] = molecular target: KiSS-1 receptor (Homo sapiens) (UniProt Q969F8); assay: Human kisspeptin (KISS1R) small molecule agonists, calcium flux assay in KISS1R-HEK293 cells (AID 1920064; active = well fitted curve in the direction sought with a large enough effect in the repeat runs; an effect the other way counts as inactive or inconclusive)
Method in brief: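 Calcium flux read-out: kinetic fluorescence at Ex/Em=480/540, 1 s intervals over 3 min, after pin-tool compound addition to dye-loaded KISS1R-HEK293 cells. Fifteen concentrations, triplicates.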

[4] = G protein-coupled receptor (GPCR) small molecule agonists, calcium flux assay: HEK293 wild type cell line counter screen (AID 1920065)
Method in brief: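 Agonist mode; 18 h seeding at 37 C, 1 h dye load at 37 C; compounds pinned from DMSO, ATP as positive control; kinetic fluorescence 480/540 nm, 3 min, 1 s reads; 15 concentrations, triplicate.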

[5] = p53 small molecule agonists, cell-based qHTS assay with human liver microsomes (AID 1963577);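 also: p53 response element beta-lactamase reporter cells with liver microsomes plus NADPH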
Method in brief: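 16 h, 37 C exposure of p53RE-bla cells to compounds with human liver microsomes and NADPH (0.5 mg/mL final each); detection via LiveBLAzer mixture, 2 h dark at room temperature.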

[6] = p53 small molecule agonists, cell-based qHTS assay with rat liver microsomes (AID 1963578)
Method in brief: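 With rat liver microsomes and NADPH present (0.5 mg/mL final each), p53RE-bla cells are treated with compound for 16 h at 37 C. LiveBLAzer detection mixture is then applied for 2 h at room temperature in the dark.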

[7] = p53 small molecule agonists, cell-based qHTS assay with human liver microsomes: qHTS cell viability counter screen (AID 1963579); also: nearly all actives have a fitted effect of over 45% in size
Method in brief: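 In this multiplexed counter screen, the reporter plates were subsequently treated with CellTiter-Glo so that cell viability, reflected by luminescence, could be recorded for p53RE-bla cells dosed 16 h with compounds under microsomal activation (HLM and NADPH).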

[8] = p53 small molecule agonists, cell-based qHTS assay with rat liver microsomes: qHTS cell viability counter screen (AID 1963580); also: nearly all actives have a fitted effect of over 45% in size
Method in brief: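 Cytotoxicity counter screen: intracellular ATP read by CellTiter-Glo luminescence in the p53 reporter wells. HCT-116 p53RE-bla cells were treated for 16 h at 37 C alongside rat liver microsomes and NADPH, each 0.5 mg/mL final.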

[9] = p53 small molecule agonists, cell-based qHTS assay (AID 1963582; active = well fitted activation curve with a large enough effect in the signal ratio in the repeat runs, not every such curve was filed as active; the % refers to the signal ratio)
Method in brief: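 Fluorescence intensity read-out of a beta-lactamase reporter under a p53 response element. Cells were exposed to DMSO-dissolved compounds for 16 h at 37 C, then developed with FRET substrate for 2 h at RT.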

[10] = molecular target: 5-hydroxytryptamine receptor 2A (Homo sapiens) (UniProt P28223); assay: 5-hydroxytryptamine receptor 2A (HTR2A) small molecule agonists, cell-based qHTS assay (AID 1963587); also: nearly all actives have a fitted effect of over 30% in size
Method in brief: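 Kinetic calcium-flux fluorescence (2 min, 1 sec intervals) after compound addition in agonist mode. HTR2A-CHO cells were cultured 18 h, then dye-loaded 1 h at 37 C.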

[11] = molecular target: Muscarinic acetylcholine receptor M1 (Homo sapiens) (UniProt P11229); assay: Cholinergic receptor muscarinic 1 (CHRM1) small molecule antagonists, cell-based qHTS assay (AID 1963588); also: nearly all actives have a fitted effect of over 40% in size
Method in brief: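 Compounds were tested at 15 concentrations in three independent runs. Dye-loaded CHRM1-CHO cells were exposed 5 min at room temperature before stimulation by acetylcholine added at 50nM. Intracellular calcium was read kinetically on FDSS for 3 min.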

[12] = molecular target: Muscarinic acetylcholine receptor M1 (Homo sapiens) (UniProt P11229); assay: Cholinergic receptor muscarinic 1 (CHRM1) small molecule agonists, cell-based qHTS assay (AID 1963589); also: nearly all actives have a fitted effect of over 35% in size
Method in brief: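 Calcium flux read-out: kinetic fluorescence at 1 sec intervals after pin-tool compound addition to dye-loaded CHRM1-CHO cells (human M1). Agonist mode; 15 concentrations tested in triplicate independent runs.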

[13] = cAMP Responsive Elements (CRE) small molecule agonists, cell-based qHTS assay (AID 1963590)
Method in brief: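 Beta-lactamase reporter readout: LiveBLAzer B/G FRET substrate, 2 h at room temperature, added after 3 h compound treatment of CRE-bla HEK 293T cells at 37 C/5% CO2.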

[14] = molecular target: Beta-2 adrenergic receptor (Homo sapiens) (UniProt P07550); assay: Adrenergic beta2 receptor (ADRB2) small molecule antagonists, cell-based qHTS assay (AID 1963592); also: series mostly up to about 92 µM; nearly all actives have a fitted effect of over 50% in size
Method in brief: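 Assay format: CHO-ADRB2 cells, 18-20hr seeding at 37C/5% CO2, then compound plus 1nM isoproterenol agonist mix for 0.5hr RT. Homogeneous time-resolved fluorescence cAMP detection after 1hr, expressed as 665/615 nm ratio.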

[15] = molecular target: D(2) dopamine receptor (Homo sapiens) (UniProt P14416); assay: Dopamine D2 receptor (DRD2) small molecule agonists, cell-based qHTS assay (AID 1963594); also: nearly all actives have a fitted effect of over 35% in size
Method in brief: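 cAMP accumulation in DRD2-HEK293 cells measured by HTRF after 1 h detection; compounds added 10 min before NKH477 (200nM […]) forskolin-analogue stimulation, 30 min at room temperature, with Ro20-1724 present at 0.1 mM final.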

[16] = molecular target: D(2) dopamine receptor (Homo sapiens) (UniProt P14416); assay: Dopamine D2 receptor (DRD2) small molecule antagonists, cell-based qHTS assay (AID 1963595; active = well fitted inhibition curve with a large enough effect in the signal ratio in the repeat runs, with a control signal flat; the % refers to the signal ratio)
Method in brief: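 Antagonism was scored as restored cAMP in HEK293-DRD2 cells. These cells were stimulated with 200 nM NKH477 and 12 nM quinpirole for 30 min at room temperature, in the presence of 0.1 mM Ro20-1724.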

[17] = molecular target: 5-hydroxytryptamine receptor 2A (Homo sapiens) (UniProt P28223); assay: 5-hydroxytryptamine receptor 2A (HTR2A) small molecule antagonists, cell-based qHTS assay (AID 1963586); also: nearly all actives have a fitted effect of over 45% in size
Method in brief: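 CHO cells stably expressing human HTR2A were plated for 18 h at 37 C, then loaded with calcium dye for 1 h. Compounds were preincubated 5 min at room temperature before DOI (4 nM solution) was added. Kinetic fluorescence was read for 3 min.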

[18] = p53 small molecule agonists, cell-based qHTS assay: qHTS cell viability counter screen (AID 1963581); also: nearly all actives have a fitted effect of over 45% in size; also: potency is read from the fitted curve at half-maximal effect
Method in brief: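 Cytotoxicity read-out: ATP-based luminescence (CellTiter-Glo, 30 min RT) measured in the same wells as the p53 reporter assay, HCT-116 p53RE-bla cells, 16 h compound exposure at 37 C.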

[19] = cAMP Responsive Elements (CRE) small molecule antagonists, cell-based qHTS assay (AID 1963591; active = well fitted inhibition curve with a large enough effect in the signal ratio in the repeat runs, not every such curve was filed as active; the % refers to the signal ratio)
Method in brief: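 HEK293T CRE-bla; 18 h preincubation; compound pin-transfer; NKH477 0.25 uM final, 3 h, 37 C; LiveBLAzer FRET substrate 2 h RT.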
% is scaled to controls: 0 for no effect and ±100 for the full control effect.

Sequence of KiSS-1 receptor (Homo sapiens) (Q969F8 whole entry, looked up): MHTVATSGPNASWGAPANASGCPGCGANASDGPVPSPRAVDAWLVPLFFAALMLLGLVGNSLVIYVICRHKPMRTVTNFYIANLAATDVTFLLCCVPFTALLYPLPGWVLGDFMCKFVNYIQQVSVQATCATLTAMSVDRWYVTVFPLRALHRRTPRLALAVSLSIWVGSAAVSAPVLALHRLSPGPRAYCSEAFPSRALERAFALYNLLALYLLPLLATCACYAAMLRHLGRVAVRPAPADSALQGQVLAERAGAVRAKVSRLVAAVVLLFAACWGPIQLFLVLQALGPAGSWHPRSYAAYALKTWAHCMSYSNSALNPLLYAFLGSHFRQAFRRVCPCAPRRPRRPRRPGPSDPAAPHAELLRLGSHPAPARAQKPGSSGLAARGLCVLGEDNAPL
Sequence of Muscarinic acetylcholine receptor M1 (Homo sapiens) (P11229 whole entry, looked up): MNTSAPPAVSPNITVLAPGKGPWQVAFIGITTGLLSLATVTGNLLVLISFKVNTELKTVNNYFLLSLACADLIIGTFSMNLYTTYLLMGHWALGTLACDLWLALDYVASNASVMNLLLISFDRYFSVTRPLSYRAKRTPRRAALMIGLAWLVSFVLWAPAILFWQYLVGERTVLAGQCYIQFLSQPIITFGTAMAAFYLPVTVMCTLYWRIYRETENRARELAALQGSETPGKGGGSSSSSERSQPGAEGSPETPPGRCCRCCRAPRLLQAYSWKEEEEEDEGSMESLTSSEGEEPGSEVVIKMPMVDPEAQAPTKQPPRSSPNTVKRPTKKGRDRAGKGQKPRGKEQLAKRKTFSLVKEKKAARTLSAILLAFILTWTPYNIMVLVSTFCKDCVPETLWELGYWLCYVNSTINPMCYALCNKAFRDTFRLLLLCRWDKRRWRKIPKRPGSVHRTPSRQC
Sequence of 5-hydroxytryptamine receptor 2A (Homo sapiens) (P28223 whole entry, looked up): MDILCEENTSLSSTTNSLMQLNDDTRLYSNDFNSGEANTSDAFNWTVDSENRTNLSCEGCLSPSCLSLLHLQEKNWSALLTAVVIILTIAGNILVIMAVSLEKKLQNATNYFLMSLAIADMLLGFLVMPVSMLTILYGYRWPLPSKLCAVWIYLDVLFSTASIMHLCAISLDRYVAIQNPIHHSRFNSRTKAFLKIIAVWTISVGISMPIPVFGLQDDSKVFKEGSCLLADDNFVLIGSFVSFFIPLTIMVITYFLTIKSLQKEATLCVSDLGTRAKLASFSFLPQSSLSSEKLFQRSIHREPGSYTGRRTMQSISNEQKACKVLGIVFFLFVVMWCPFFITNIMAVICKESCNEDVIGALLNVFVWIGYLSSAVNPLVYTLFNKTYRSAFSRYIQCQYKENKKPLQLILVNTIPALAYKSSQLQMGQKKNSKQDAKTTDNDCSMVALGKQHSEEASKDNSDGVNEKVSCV
Sequence of Beta-2 adrenergic receptor (Homo sapiens) (P07550 whole entry, looked up): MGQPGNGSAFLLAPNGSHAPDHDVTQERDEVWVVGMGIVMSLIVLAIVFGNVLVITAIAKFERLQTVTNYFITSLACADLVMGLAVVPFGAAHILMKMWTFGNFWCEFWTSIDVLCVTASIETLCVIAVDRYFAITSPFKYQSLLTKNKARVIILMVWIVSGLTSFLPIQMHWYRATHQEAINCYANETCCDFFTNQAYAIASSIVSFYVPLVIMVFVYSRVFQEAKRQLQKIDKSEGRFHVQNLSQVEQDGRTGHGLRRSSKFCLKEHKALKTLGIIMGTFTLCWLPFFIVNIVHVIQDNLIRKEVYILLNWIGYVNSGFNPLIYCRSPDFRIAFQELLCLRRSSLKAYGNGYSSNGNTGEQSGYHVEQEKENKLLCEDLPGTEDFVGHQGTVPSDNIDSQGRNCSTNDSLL
Sequence of Gonadotropin-releasing hormone receptor (Homo sapiens) (P30968 whole entry, looked up): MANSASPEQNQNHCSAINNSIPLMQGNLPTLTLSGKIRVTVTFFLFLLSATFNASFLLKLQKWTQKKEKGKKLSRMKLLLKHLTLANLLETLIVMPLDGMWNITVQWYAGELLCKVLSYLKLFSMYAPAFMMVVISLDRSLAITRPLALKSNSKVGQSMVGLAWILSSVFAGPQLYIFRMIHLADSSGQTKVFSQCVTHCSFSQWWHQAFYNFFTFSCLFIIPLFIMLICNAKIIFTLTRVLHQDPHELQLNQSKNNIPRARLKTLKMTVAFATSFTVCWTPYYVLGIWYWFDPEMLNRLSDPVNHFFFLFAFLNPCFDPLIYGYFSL
Sequence of D(2) dopamine receptor (Homo sapiens) (P14416 whole entry, looked up): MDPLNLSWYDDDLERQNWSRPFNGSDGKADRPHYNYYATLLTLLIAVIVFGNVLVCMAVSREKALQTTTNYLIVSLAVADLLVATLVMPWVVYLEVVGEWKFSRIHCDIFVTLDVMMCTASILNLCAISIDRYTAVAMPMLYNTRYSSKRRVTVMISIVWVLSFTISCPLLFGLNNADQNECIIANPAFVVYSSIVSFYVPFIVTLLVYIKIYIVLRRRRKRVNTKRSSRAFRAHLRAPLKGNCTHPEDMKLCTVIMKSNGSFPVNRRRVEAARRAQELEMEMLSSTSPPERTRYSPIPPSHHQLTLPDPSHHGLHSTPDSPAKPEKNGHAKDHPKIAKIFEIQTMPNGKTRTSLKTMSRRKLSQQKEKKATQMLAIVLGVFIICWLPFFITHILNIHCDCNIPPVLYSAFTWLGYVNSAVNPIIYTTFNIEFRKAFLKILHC

Oc1ccc2ccccc2c1
inactive: Potency [1] | Potency [2] | Potency [3] | Potency [4] | Potency [5] | Potency [6] | Potency [7] | Potency [8] | Potency [9] | Potency [10] | Potency [11] | Potency [12] | Potency [13] | Potency [14] | Potency [15] | Potency [16]

O=C(O)Cc1cc(I)c(Oc2ccc(O)c(I)c2)c(I)c1
inactive: Potency [1] | Potency [2] | Potency [3] | Potency [4] | Potency [5] | Potency [6] | Potency [7] | Potency [8] | Potency [17] | Potency [10] | Potency [11] | Potency [12] | Potency [14] | Potency [15]

OCCN1CCN(CCO)CC1
inactive: Potency [1] | Potency [2] | Potency [3] | Potency [4] | Potency [5] | Potency [6] | Potency [7] | Potency [8] | Potency [18] | Potency [17] | Potency [10] | Potency [12] | Potency [13] | Potency [19] | Potency [14] | Potency [15] | Potency [16]

COc1cc(/C=C/c2ccccc2)oc(=O)c1
inactive: Potency [1] | Potency [2] | Potency [3] | Potency [4] | Potency [5] | Potency [6] | Potency [7] | Potency [8] | Potency [18] | Potency [17] | Potency [10] | Potency [11] | Potency [12] | Potency [14] | Potency [15] | Potency [16]

C[C@](N)(Cc1ccc(O)cc1)C(=O)O
inactive: activity change, negative = cytotoxicity [1] 5.45% [at 8.39 µM] | activity change [2] -1.06% [at 5.22 µM, hits give high values] | activation [3] -0.73% [at 6.97 µM] | activation [4] 0.0455% [at 5.23 µM] | activation [5] 3.02% [at 5.99 µM] | activation [6] -3.92% [at 5.99 µM] | activity change, negative = cytotoxicity [7] 8.09% [at 5.99 µM] | activity change, negative = cytotoxicity [8] -5.36% [at 5.99 µM] | activity change, negative = cytotoxicity [18] -19.4% [at 5.99 µM] | activation [9] -6.7% [at 5.99 µM] | activation [13] -0.0581% [at 8.39 µM] | activity change, negative = inhibition [19] 2.35% [at 8.39 µM] | activity change, negative = inhibition [14] 3.74% [at 8.39 µM] | activation [15] -6.61% [at 8.39 µM] | activity change, negative = inhibition [16] -5.15% [at 8.38 µM]

NCCc1cnc[nH]1
inactive: Potency [1] | Potency [2] | Potency [3] | Potency [4] | Potency [5] | Potency [6] | Potency [7] | Potency [8] | Potency [9] | Potency [17] | Potency [10] | Potency [11] | Potency [12] | Potency [19] | Potency [14] | Potency [15] | Potency [16]

C(=C\c1ccccc1)/CN1CCN(C(c2ccccc2)c2ccccc2)CC1
active: Potency [1] 13.3 µM
inactive: Potency [2] | Potency [3] | Potency [4] | Potency [5] | Potency [6] | Potency [7] | Potency [8] | Potency [18] | Potency [9] | Potency [14] | Potency [15]

O=C(Nc1ccc(Oc2ccc(Cl)cc2)c(Cl)c1)c1cc(I)cc(I)c1O
inactive: Potency [2] | Potency [3] | Potency [4] | Potency [5] | Potency [6] | Potency [7] | Potency [8] | Potency [17] | Potency [10] | Potency [12] | Potency [19] | Potency [14] | Potency [15] | Potency [16]
active: Potency [1] 26.6 µM | Potency [18] 5 µM
